# From PMC7862700, “An all-to-all approach to the identification of sequence-specific readers for epigenetic DNA modifications on cytosine”
# Legend:
# Experiment in all cases: DAPPL (digital affinity profiling via proximity ligation, sequencing); 10 mM Tris-HCl pH 7.5, 50 mM NaCl, 1 mM DTT, 4% glycerol, room temperature, 30 min; GST-TFs on glutathione beads, 16-mer random dsDNA library, 0.1% formaldehyde crosslink after washing; high values mean tight binding
# Details in all cases: protein: recombinant; tags: N-terminal GST; dsDNA, one strand shown
# ELK1 = molecular target: T1, ELK1 (Homo sapiens, UniProt P19419 1-428)
# T1 sequence: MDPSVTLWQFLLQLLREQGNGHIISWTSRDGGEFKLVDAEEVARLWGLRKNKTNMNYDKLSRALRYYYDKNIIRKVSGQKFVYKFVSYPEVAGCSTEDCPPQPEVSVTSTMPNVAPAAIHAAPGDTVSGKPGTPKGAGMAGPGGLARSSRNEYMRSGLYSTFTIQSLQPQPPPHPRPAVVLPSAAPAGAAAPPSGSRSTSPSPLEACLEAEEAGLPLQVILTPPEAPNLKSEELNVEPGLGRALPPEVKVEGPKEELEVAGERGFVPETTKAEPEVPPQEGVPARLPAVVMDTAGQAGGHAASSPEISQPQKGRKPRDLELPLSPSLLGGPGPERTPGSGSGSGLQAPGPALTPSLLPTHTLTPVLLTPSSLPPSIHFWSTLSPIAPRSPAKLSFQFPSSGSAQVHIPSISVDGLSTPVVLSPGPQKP
# In short: (§1)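 After expression in yeast as GST fusions, human transcription factors were bound to glutathione beads, DNA-barcoded and mixed with a tag-only sample. The pools were incubated with 200 nmole of a 16-mer random double-stranded DNA library in Tris/NaCl/DTT/glycerol buffer (30 min, room temperature), washed and crosslinked with 0.1% formaldehyde. Proximity ligation with BsaI/T4 ligase ran for 1 h at 37 °C, before PCR amplification and sequencing on an Illumina NextSeq500. Binding signal is a hexamer's read frequency for a factor divided by its frequency for the tag-only sample.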
# GABPA = molecular target: T2, GABPA (Homo sapiens, UniProt Q06546 1-454)
# T2 sequence: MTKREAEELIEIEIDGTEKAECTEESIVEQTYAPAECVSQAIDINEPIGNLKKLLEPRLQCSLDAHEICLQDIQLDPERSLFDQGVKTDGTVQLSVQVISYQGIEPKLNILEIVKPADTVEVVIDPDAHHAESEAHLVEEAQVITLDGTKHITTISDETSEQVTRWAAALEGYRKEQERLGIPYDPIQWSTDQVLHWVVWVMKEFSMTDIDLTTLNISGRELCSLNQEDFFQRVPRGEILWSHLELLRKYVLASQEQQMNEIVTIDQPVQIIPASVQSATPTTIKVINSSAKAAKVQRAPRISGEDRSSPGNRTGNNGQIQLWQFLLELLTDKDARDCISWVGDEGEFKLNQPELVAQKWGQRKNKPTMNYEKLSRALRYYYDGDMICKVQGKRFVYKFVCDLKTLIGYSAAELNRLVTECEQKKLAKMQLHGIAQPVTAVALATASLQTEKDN
# In short: as §1
# ERG = molecular target: T3, ERG (Homo sapiens, UniProt P11308 1-479)
# T3 sequence: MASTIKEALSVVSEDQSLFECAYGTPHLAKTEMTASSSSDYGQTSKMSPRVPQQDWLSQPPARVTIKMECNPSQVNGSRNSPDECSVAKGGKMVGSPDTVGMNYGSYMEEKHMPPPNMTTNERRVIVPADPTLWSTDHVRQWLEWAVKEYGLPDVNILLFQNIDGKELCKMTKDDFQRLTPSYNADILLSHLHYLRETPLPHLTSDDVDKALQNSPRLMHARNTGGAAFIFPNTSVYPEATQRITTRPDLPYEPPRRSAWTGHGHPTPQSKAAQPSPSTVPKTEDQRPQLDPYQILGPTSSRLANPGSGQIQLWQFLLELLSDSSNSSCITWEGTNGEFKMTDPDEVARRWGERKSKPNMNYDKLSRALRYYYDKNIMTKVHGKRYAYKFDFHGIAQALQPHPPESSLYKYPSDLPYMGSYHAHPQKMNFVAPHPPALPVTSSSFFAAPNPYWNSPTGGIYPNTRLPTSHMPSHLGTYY
# In short: as §1
# ELF1 = ELF1 (Homo sapiens, UniProt P32519 1-619)
# In short: as §1
# EHF = molecular target: T4, EHF (Homo sapiens, UniProt Q9NZC4 1-300)
# T4 sequence: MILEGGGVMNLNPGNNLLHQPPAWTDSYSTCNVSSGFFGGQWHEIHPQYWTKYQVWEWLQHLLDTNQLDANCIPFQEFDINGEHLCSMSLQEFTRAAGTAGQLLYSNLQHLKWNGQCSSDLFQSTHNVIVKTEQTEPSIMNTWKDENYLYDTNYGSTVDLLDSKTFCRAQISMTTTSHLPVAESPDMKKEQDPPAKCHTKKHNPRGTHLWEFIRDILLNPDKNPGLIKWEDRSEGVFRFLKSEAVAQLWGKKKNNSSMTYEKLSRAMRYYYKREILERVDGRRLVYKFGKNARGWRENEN
# In short: as §1
# SPIB = SPIB (Homo sapiens, UniProt Q01892 1-262)
# In short: as §1
# ELK3 = molecular target: T5, ELK3 (Homo sapiens, UniProt P41970 1-407)
# T5 sequence: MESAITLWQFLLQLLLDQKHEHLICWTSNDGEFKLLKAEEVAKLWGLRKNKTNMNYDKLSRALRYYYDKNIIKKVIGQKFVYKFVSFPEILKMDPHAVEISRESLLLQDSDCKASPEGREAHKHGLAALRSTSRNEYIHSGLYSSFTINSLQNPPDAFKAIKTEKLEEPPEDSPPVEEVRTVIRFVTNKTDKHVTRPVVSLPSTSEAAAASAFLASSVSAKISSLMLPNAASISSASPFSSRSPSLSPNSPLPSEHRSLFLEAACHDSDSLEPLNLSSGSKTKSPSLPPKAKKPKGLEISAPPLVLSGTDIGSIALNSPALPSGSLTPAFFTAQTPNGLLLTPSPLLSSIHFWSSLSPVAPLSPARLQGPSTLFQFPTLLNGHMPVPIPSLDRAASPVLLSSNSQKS
# In short: as §1
# ETV5 = ETV5 (Homo sapiens, UniProt P41161 1-510)
# In short: as §1
# SPIC = molecular target: T6, SPIC (Homo sapiens, UniProt Q8N5J4 1-248)
# T6 sequence: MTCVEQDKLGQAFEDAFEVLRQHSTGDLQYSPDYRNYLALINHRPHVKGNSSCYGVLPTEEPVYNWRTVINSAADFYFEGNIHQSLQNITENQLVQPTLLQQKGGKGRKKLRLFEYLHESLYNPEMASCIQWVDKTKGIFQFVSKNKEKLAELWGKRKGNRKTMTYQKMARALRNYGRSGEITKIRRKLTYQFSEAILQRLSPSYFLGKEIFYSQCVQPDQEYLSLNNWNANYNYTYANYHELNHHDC
# In short: as §1
# ELF4 = ELF4 (Homo sapiens, UniProt Q99607 1-663)
# In short: as §1
# SPIB, sequence (Q01892 whole entry): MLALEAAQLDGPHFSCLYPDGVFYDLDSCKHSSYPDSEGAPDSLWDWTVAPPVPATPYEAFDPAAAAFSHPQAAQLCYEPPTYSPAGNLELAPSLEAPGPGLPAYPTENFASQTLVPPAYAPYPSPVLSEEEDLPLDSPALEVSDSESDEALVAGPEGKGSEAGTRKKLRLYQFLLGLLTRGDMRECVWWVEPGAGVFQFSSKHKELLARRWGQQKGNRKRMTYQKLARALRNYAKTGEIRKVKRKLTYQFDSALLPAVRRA
# ELF4, sequence (Q99607 whole entry): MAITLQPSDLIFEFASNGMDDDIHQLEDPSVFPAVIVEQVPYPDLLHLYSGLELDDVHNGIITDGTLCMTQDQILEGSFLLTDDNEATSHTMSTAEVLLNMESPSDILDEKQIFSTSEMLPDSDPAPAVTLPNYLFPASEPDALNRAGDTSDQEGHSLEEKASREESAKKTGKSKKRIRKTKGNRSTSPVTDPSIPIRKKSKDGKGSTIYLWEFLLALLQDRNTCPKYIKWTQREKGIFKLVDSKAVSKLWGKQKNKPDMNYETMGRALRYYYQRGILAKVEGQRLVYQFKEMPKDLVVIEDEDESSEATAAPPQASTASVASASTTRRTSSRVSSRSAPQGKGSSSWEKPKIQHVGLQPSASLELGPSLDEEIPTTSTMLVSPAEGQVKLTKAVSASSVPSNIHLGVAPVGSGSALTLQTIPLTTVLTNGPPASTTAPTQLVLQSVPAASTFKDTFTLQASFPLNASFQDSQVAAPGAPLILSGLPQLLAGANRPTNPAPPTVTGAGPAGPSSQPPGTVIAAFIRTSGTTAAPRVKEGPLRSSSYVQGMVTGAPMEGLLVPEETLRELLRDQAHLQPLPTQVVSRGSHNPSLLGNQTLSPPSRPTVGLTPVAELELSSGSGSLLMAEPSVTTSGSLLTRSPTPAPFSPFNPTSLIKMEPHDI
# ELF1, sequence (P32519 whole entry): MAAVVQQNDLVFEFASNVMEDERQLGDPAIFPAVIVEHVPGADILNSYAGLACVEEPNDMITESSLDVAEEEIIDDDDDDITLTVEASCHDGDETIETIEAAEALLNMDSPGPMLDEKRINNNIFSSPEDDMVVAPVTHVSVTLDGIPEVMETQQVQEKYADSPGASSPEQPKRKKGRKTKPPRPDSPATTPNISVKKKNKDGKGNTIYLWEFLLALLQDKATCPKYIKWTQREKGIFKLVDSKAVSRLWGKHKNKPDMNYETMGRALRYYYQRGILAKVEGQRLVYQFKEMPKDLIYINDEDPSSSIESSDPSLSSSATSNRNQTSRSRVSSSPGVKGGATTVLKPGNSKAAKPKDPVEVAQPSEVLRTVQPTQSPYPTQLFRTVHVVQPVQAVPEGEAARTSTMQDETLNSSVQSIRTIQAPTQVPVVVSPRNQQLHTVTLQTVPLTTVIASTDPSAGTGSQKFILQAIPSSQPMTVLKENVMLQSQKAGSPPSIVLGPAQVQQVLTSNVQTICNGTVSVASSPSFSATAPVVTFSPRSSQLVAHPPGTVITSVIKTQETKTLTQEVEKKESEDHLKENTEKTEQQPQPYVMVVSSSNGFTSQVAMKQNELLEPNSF
# ETV5, sequence (P41161 whole entry): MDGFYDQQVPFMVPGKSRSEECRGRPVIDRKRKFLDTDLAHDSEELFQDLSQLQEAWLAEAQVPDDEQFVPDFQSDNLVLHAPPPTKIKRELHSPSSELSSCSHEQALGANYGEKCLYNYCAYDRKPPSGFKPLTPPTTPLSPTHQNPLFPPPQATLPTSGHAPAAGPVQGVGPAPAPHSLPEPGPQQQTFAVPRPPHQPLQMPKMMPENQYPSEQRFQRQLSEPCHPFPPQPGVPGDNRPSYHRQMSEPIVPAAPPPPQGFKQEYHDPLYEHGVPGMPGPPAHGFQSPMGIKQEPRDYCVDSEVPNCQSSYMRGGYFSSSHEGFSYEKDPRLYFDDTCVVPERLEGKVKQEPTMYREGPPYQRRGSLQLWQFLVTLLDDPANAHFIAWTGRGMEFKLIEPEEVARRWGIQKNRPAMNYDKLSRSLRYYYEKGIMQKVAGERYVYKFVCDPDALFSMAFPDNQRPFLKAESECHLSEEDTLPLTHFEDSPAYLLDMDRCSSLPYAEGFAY
sequence,measurement,setting,value
CACAGC,binding signal,ELK1,"1.09 fold enrichment (6-mer frequency, TF over GST control)"
same,binding signal,GABPA,"1.02 fold enrichment (6-mer frequency, TF over GST control)"
same,binding signal,ERG,"1.03 fold enrichment (6-mer frequency, TF over GST control)"
same,binding signal,ELF1,"1.11 fold enrichment (6-mer frequency, TF over GST control)"
same,binding signal,EHF,"1.02 fold enrichment (6-mer frequency, TF over GST control)"
same,binding signal,SPIB,"1.05 fold enrichment (6-mer frequency, TF over GST control)"
same,binding signal,ELK3,"1.07 fold enrichment (6-mer frequency, TF over GST control)"
same,binding signal,ETV5,"1.01 fold enrichment (6-mer frequency, TF over GST control)"
same,binding signal,SPIC,"1.1 fold enrichment (6-mer frequency, TF over GST control)"
same,binding signal,ELF4,"1.08 fold enrichment (6-mer frequency, TF over GST control)"
